Results filed as inconclusive are left out. A number with no mark means an inactive call. Calls of active or inactive are those of the source. Calls come from the whole dose curve; as a rule, active = well fitted inhibition curve with a large enough effect; inconclusive = small, poorly fitted or top-dose-only effect; inactive = flat fitted curve, though single readings scatter.
The compounds below were run against Dual specificity protein kinase CLK4 (Homo sapiens) (UniProt Q9HAZ1) (assay: qHTS Assay for Inhibitors of CDC-like Kinase 4 (ADP-FP Assay) (AID 1795; note: nearly all actives have a fitted effect of over 60% in size;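 for activity change, negative = inhibition: recombinant human CLK4 phosphorylating RS repeat peptide at 1 µM ATP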)). Settings: Transcreener ADP fluorescence polarization; series mostly up to 50 µM; activity change, negative = inhibition: at the top concentration.
Chain of Dual specificity protein kinase CLK4 (Homo sapiens) (Q9HAZ1 whole entry, looked up): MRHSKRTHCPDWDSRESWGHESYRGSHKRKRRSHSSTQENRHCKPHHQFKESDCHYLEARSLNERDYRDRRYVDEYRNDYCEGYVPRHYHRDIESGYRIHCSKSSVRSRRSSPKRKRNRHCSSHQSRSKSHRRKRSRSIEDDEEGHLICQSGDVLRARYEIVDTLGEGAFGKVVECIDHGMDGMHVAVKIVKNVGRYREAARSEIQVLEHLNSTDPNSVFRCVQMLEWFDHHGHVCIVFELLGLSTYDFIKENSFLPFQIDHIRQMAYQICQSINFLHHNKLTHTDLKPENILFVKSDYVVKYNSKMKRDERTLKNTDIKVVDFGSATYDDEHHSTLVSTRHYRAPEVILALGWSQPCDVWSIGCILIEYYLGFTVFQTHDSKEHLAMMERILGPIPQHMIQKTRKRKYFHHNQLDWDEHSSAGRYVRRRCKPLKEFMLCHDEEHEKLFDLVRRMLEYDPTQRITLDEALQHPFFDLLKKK
Method: NIH Molecular Libraries Probe Production Centers Network [MLPCN] NIH Chemical Genomics Center [NCGC] MLPCN Grant: 1R03MH084827-01 Assay Submitter (PI): Tom Misteli NCGC Assay Overview: Clk4 (Invitrogen cat # PV3839) was assayed using ATP and the RS repeat peptide (AnaSpec cat # 61722) as substrates using Transcreener (trade mark), a competitive fluorescence polarization (FP) assay. For the present assay, we used the Orange TranscreenerTM ADP2 (BellBrooks Labs, Madison, Wis) detection system to monitor ADP production in the kinase reaction. […] This allows the ADP tracer to freely rotate leading to a decrease in the observed FP value. The amount of ADP produced can then be calculated using a calibration curve. The positive control for the assay was TG003 (Sigma-Aldrich, cat # 300801-52-9) which is a Clk4 inhibitor [2].
NCGC Assay Protocol Summary: Two uL/well of substrate-buffer solution (100 uM RS peptide, 1 uM ATP, 25 mM Tris pH7.5, 10 mM MgCl2, 0.5 mM EGTA, 2.5 mM DTT, 0.01% Triton X-100 final concentration) was dispensed into 1,536-well assay plates (Greiner, solid black medium-binding plates) with Aurora Discovery BioRAPTR Flying Reagent Dispenser (FRD; Beckton-Dickenson). Using a Kalypsys pin tool equipped with a 1,536-pin tool, 23 nL of compound solution was transferred to the assay plate. Two uL/well Clk4-buffer solution (6.25 nM Clk4, 25 mM Tris pH 7.5, 10 mM MgCl2, 0.5 mM EGTA, 2.5 mM DTT, 0.01% Triton X-100, final concentration) was then added using the FRD yielding a total kinase reaction volume of 4 uL/ well. Then 4 uL/well of detection mixture (4 nM orange fluorescent tracer, 1 ug/mL ADP antibody, final concentration) was then added after an hour and the polarization signal was measured using the EnVision plate reader (PerkinElmer, Waltham, MA) after 30 min of room temperature incubation using the following filters and program settings: BODIPY TMR FP dual Enh mirror (barcode 682); BODIPY-TMR 531 (barcode 105) excitation; BODIPY-TMR FP P/S polarized 595 nm filters (barcodes 210 and 211, respectively); 100% light; 150 flashes; 1.35 G-factor; Detector gains were 685 for the 1st detector; 630 for the 2nd detector.
% is set by controls: 0 for no effect and ±100 for the full control effect; potency is the fitted concentration of half-maximal effect.

SMILES | Potency | activity change, negative = inhibition [%]
COc1cccc(Cn2c(=O)cnc3cnc(Nc4cccc(OC)c4)nc32)c1 | 2 µM (active) | –
COCCn1c(=O)c(-c2cccc(C#N)c2)nc2cnc(Oc3cccc(Cl)c3)nc21 | – | 4.67
O=c1c(-c2ccccc2)nc2cnc(Oc3ccccc3)nc2n1C[C@H]1CCCO1 | – | 6.81
Cc1nc2cnc(OCc3ccccc3)nc2n(CCc2ccccc2)c1=O | – | 9.19
COc1cccc(-c2cncnc2NCCc2c[nH]c3ccc(OC)cc23)c1 | – | -1.36
Cc1nc2cnc(Oc3cccc(Cl)c3)nc2n(Cc2ccc(F)cc2)c1=O | – | 8.73
O=c1c(CCc2ccccc2)nc2cnc(Oc3ccccc3)nc2n1C1CC1 | – | 12
CN1CCN(c2nc(-c3ccoc3)nc3ccccc23)CC1 | – | -23.4
CN1CCN(c2nc(-c3cccnc3)nc3ccccc23)CC1 | – | -20.9
CN1CCN(c2ncc3nc(-c4cccc(C#N)c4)c(=O)n(CCc4ccccc4)c3n2)CC1 | – | -3.83
COc1ccc(Oc2ncc3nc(-c4cc(F)cc(F)c4)c(=O)n(C4CC4)c3n2)cc1 | – | 0.16
COc1cccc(-c2cncnc2NCc2ccccc2OC)c1 | 14.1 µM (active) | –
COCCn1c(=O)c(-c2ccc(F)cc2)nc2cnc(Oc3ccccc3)nc21 | – | 5.82
CN(C)c1ncc2nc(CCc3ccccc3)c(=O)n(CCC#N)c2n1 | – | 11.7
CCNc1ncc2nc(CCc3ccccc3)c(=O)n(Cc3cccc(OC)c3)c2n1 | – | 11.1
O=c1c(-c2ccccc2)nc2cnc(N3CCOCC3)nc2n1CCc1ccccc1 | – | 2.71
COc1cccc(Nc2ncc3nc(-c4cccs4)c(=O)n(C[C@H]4CCCO4)c3n2)c1 | – | -4.36
O=c1c(CCc2ccccc2)nc2cnc(N3CCOCC3)nc2n1-c1ccccc1 | – | 4.55
N#CCCn1c(=O)c(-c2ccc(Cl)cc2)nc2cnc(N3CCOCC3)nc21 | – | 6.46
CN(C)c1nc(-c2cccc(NS(C)(=O)=O)c2)nc2ccccc12 | – | -15.2

SMILES | Potency | activity change, negative = inhibition [%]
CCNc1ncc2ncc(=O)n(Cc3ccc(F)cc3)c2n1 | 11.2 µM (active) | –
FC(F)(F)c1ccccc1-c1nc(NCc2cccnc2)c2ccccc2n1 | – | -3.06
CCNc1ncc2nc(-c3ccc(OC)cc3)c(=O)n(C)c2n1 | – | 7.89
CN(C)c1ncnc2ccc(-c3cccc(NS(C)(=O)=O)c3)cc12 | 12.6 µM (active) | –
CN(C)c1ncc2nc(CCc3ccccc3)c(=O)n(Cc3cccs3)c2n1 | – | 5.51
CN1CCN(c2ncc3nc(-c4cn(C)c5ccccc45)c(=O)n(CCC#N)c3n2)CC1 | – | 4.55
COc1ccccc1CNc1nc(-c2ccc(C(=O)N(C)C)cc2)nc2ccccc12 | – | -14.1
COc1cccc(Cn2c(=O)cnc3cnc(N(C)C)nc32)c1 | – | -20.3
COc1ccc2[nH]cc(CCNc3ncncc3-c3ccccc3C(F)(F)F)c2c1 | – | -3.19
CCNc1ncc2nc(CCc3ccccc3)c(=O)n(C3CC3)c2n1 | – | 4.39
Cn1c(=O)c(-c2ccc(Cl)cc2)nc2cncnc21 | – | -4.59
COCCn1c(=O)c(-c2cccc(C#N)c2)nc2cnc(OCc3ccccc3)nc21 | – | 12.2
Cc1ccccc1-c1ccc2ncnc(NCCN3CCOCC3)c2c1 | – | -26.1
Cc1cccc(CNc2ncncc2-c2ccccc2CN(C)C)c1 | – | -0.558
Cc1ccccc1-c1ccc2ncnc(-n3ccnc3)c2c1 | 3.98 µM (active) | –
Cc1cnc(CNc2ncnc3ccc(-c4ccc(N(C)C)cc4)cc23)cn1 | – | -1.99
COCCn1c(=O)c(CCc2ccccc2)nc2cnc(Oc3ccccc3)nc21 | – | 4.23
COc1ccccc1CNc1ncnc2ccc(-c3ccc(C(=O)N(C)C)cc3)cc12 | – | -4.82
Cn1cc(-c2nc3cnc(N4CCNCC4)nc3n(C3CC3)c2=O)c2ccccc21 | – | 1.53
COc1ccc(Oc2ncc3nc(-c4ccc(F)cc4)c(=O)n(CCC#N)c3n2)cc1 | – | 11.7

From PubChem BioAssay (NCATS)
